PubChem BioAssay (Tox21)
Calls of active or inactive are those of the source. Calls come from the whole dose curve; as a rule, active = well fitted curve in the direction sought with a large enough effect in the repeat runs; inconclusive = weak or mixed curves; inactive = flat fitted curve, though single readings scatter.

assay: qHTS assay to test for compound auto fluorescence at 590 nm (red) in HepG2 cells (AID 720674); conditions: HepG2 autofluorescence, red 540/590 nm, 1 h; series mostly up to 91.3 µM; fluorescence, relative to Rose Bengal: at the top concentration
Description: U.S. Tox21 Program National Center for Advancing Translational Sciences [NCATS] NIH Chemical Genomics Center [NCGC] U.S. Environmental Protection Agency [EPA] National Institutes of Environmental Health Sciences [NIEHS] National Toxicology Program [NTP] U.S. Food and Drug Administration [FDA] Tox21 Assay Overview: Compound auto fluorescence often interferes with screening of the compound library against various biological targets and signaling pathways. Some of these compounds may have fluorophoric properties. Such properties may interfere with the assay outputs resulting in false positives and/or negatives. To decrease such complications and ensure the compound activities are relevant in terms of biological response, the Tox21 10K compound library was screened for auto fluorescence. From the fluorophores used as reporter signals in our screening assays, the auto fluorescence equivalencies of compounds against three fluorophores have been evaluated: Triamterene, Fluorescein and Rose Bengal sodium for blue, green and red fluorescence, respectively. The fluorescence intensities were measured using Excitation/Emission wavelengths at 405/460nm, 485/535nm and 540/590nm for blue, green and red labels, respectively. This assay includes the red fluorescence data.
Tox21 Assay Protocol Summary: 2,000 HepG2 cells in 5 uL of culture medium (MEM containing 10% FBS) per well were dispensed into black wall/clear bottom 1536-well plates using a Multidrop Combi Dispenser (ThermoFisher Scientific, Waltham, MA). The assay plates were incubated overnight at 37 C to allow cell attachment to the well bottom, followed by the transfer of 23 nL compound or DMSO vehicle by a pintool work station (Kalypsys , San Diego, CA). After the assay plates were incubated for 1 hr at 37 C and 5% CO2, fluorescence intensities in the assay plates were measured by an Envision (PerkinElmer, Shelton, CT) plate reader using three labels for measuring blue, green and red fluorescence at […] 460, 535 and 590 nm respectively.
% is set by controls: 0 for no effect and ±100 for the full control effect.

Structure (SMILES) | fluorescence, relative to Rose Bengal | outcome
CCC1C(=O)OCC1Cc1cncn1C (stereo not given) | 0.412% [at 46 µM] (inactive) | 
Cc1ccnc(NS(=O)(=O)c2ccc(N)cc2)n1 | 0.0946% [at 18.6 µM] (inactive) | 
CC1=C(C/C=C(\C)CCC[C@H](C)CCC[C@H](C)CCCC(C)C)C(=O)c2ccccc2C1=O | 0.249% [at 46 µM] (inactive) | 
O=C(O)c1cn(C2CC2)c2cc(N3CCNCC3)c(F)cc2c1=O | -0.332% [at 18.6 µM] (inactive) | 
Cc1ccc(-c2ncc(Cl)cc2-c2ccc(S(C)(=O)=O)cc2)cn1 | -0.157% [at 46 µM] (inactive) | 
C=CC(C)(CCC=C(C)C)OC(=O)CC (stereo not given) | -0.188% (inactive) | 
CCO[Si](OCC)(OCC)c1ccccc1 | -0.116% (inactive) | 
CCOCC(C)O (stereo not given) | 0.294% (inactive) | 
Nc1ccccn1 | 0.0819% (inactive) | 
CN1[C@@H]2CC[C@H]1CC(OC(=O)C(O)c1ccccc1)C2 (stereo not given in full) |  | inactive
COc1ccnc(CS(=O)c2nc3cc(OC(F)F)ccc3[nH]2)c1OC (stereo not given) |  | inactive
C=COCC1CCC(COC=C)CC1 (stereo not given) | 0.072% (inactive) | 
CCCCCCCCCCCCCCCCCCO | -0.0823% [at 46 µM] (inactive) | 
CC(=O)N1C[C@H](O)C[C@H]1C(=O)O | -0.178% [at 46 µM] (inactive) | 
O=S(=O)(O)c1cc(O)c(O)c(S(=O)(=O)O)c1 | -0.0538% (inactive) | 
CCCO[Si](OCCC)(OCCC)OCCC | 0.193% (inactive) | 
COC(=O)C1=C(C)NC(C)=C(C(=O)OC(C)C)C1c1cccc2nonc12 (stereo not given) | 0.351% [at 18.6 µM] (inactive) | 
COC(=O)Nc1ccc(Cl)c(Cl)c1 | -0.0119% (inactive) | 
COc1cc(-c2ccc(=O)[nH]n2)ccc1OC(F)F | -0.0692% [at 46 µM] (inactive) | 
Nc1ccn([C@@H]2O[C@H](CO)[C@@H](O)C2(F)F)c(=O)n1 | 0.638% [at 46 µM] (inactive) | 

Structure (SMILES) | fluorescence, relative to Rose Bengal | outcome
CC[N+](C)(CC)CCOC(=O)C1c2ccccc2Oc2ccccc21 | -0.328% [at 46 µM] (inactive) | 
CC(C)C1CCC(O)CC1 (stereo not given) | 0.113% (inactive) | 
Cc1ccccc1N=C(N)N=C(N)N | -0.172% (inactive) | 
CCCCCCCCN1CCCC1=O | -0.0375% (inactive) | 
NC(=O)Cc1cccc2ccccc12 | 0.0417% (inactive) | 
O=C1c2ccccc2C(=O)c2cc(O)ccc21 | -0.0819% (inactive) | 
CCCCN1C=CN(C)C1 | -0.0028% [at 18.6 µM] (inactive) | 
CCCCN(CCC(=O)OCC)C(C)=O | 0.247% (inactive) | 
CCCCCCCCCCOc1cc2c(=O)c(C(=O)OCC)c[nH]c2cc1OCC | 0.449% [at 46 µM] (inactive) | 
C[N+]12CCC(CC1)C(OC(=O)C(O)(c1ccccc1)c1ccccc1)C2 (stereo not given) | 0.0225% [at 18.6 µM] (inactive) | 
Nc1ccn([C@@H]2O[C@H](CO)[C@@H](O)[C@@H]2O)c(=O)n1 | -0.0608% (inactive) | 
O=S(=O)(O)c1cccc2ccccc12 | -0.212% (inactive) | 
Nc1c2c(nc3c1CCC3)CCCC2 | 0.588% [at 46 µM] (inactive) | 
COc1c(N2CCNC(C)C2)c(F)cc2c(=O)c(C(=O)O)cn(C3CC3)c12 (stereo not given) | 0.334% [at 46 µM] (inactive) | 
CC(C)(C)OC(=O)c1cccc(N)c1 | 0.0568% [at 95.7 µM] (inactive) | 
C=COC(=O)C(C)(CC)CCC(C)C (stereo not given) | -0.264% (inactive) | 
O=C(O)CCSCCC(=O)O | 0.0813% (inactive) | 
CC(C)C(=O)OC(=O)C(C)C | 0.0181% (inactive) | 
CC(=O)NC(=O)c1ccccc1O | 0.0949% [at 46 µM] (inactive) | 
CCN(Cc1ccccc1)c1ccccc1 | 0.0389% (inactive) | 
